The structures appear in SMILES notation. Results filed as inconclusive are left out. Where a call stands in place of a potency, no number is given. Activity calls are given as the source filed them. Calls follow the shape of the dose curve; as a rule, active = well fitted inhibition curve with a large enough effect; inconclusive = small, poorly fitted or top-dose-only effect; inactive = no such curve, though single readings can be large or run the other way.
Potency is read from the fitted curve at half-maximal effect.

This test can be described thus: Primary qHTS for inhibitors of nuclear receptor binding SET domain protein 2 (NSD2) in an RCH-ACV wild type WT cells (2C) (AID 1645877). Also: nearly all actives have a fitted effect of over 70% in size. The note with it: RCH-ACV (leukaemia line) NSD2 WT (2C) viability, CellTiter-Glo, 72 h; series mostly up to 44.9 µM.
With `O=C1Nc2ccccc2C1(c1ccc(O)cc1)c1ccc(O)cc1`, the Potency was 16.8 µM (active).

Consider `CCCCCOc1ccc(C2SC(=O)NC2=O)cc1OCC` (stereo not drawn), for which the Potency result is “inactive”.

For `Clc1ccc2c(c1)Nc1ccccc1S2`, the Potency result was “inactive”.

Take `CCc1cccc2c(CCO)c[nH]c12`: the Potency result was “inactive”.

As for `CN(C)CCN(Cc1ccsc1)c1ccccn1`, the Potency result is “inactive”.

As to `Oc1ccc(CCNCCCCCCNCCc2ccccc2)cc1O`, the Potency is 16.8 µM (active).

On to `CO[C@@H]1[C@@H](OC)[C@H](C)[C@@](O)(CC(=O)O)O[C@H]1[C@H](C)[C@H]1O[C@@]2(CC[C@@](C)([C@H]3CC[C@@](C)([C@@H]4O[C@@H]([C@H]5O[C@](C)(O)[C@H](C)C[C@@H]5C)C[C@@H]4OC4C[C@H](OC)[C@@H](OC)[C@H](C)O4)O3)O2)C[C@H](O)[C@H]1C` (stereo partly drawn), for which the Potency is 0.531 µM (active).

Regarding `C[C@H]1NCc2cc(-c3ccc4c(=O)c(C(=O)O)cn(C5CC5)c4c3OC(F)F)ccc21`, the Potency entry was “inactive”.

`Cc1ccc(/C=N/n2c(-c3ccccc3)csc2=S)cc1`: the Potency entry is “inactive”.

Take `C/C=C(/C(=C/C)c1ccc(OC(C)=O)cc1)c1ccc(OC(C)=O)cc1`: the Potency is 3.76 µM (active).

Turning to `CCCCCN(CCCOC)C(=O)C(CCC(=O)O)NC(=O)c1ccc(Cl)c(Cl)c1` (stereo not drawn), the Potency entry is “inactive”.

For `Nc1ccc(C(=O)OCC(O)CO)cc1` (stereo not drawn), the Potency entry was “inactive”.

For `CC(C)=CCC/C(C)=C/CC/C(C)=C/C(=O)OCC(=O)[C@@]1(O)CC[C@H]2[C@@H]3CCC4=CC(=O)C=C[C@]4(C)[C@H]3[C@@H](O)C[C@@]21C`, the Potency was 4.73 µM (active).

Turning to `CN1CCCN(C(c2ccccc2)c2ccc(Cl)cc2)CC1` (stereo not drawn), the Potency is 16.8 µM (active).

On to `CC(C)(C)CC(=O)OCC(=O)[C@@]1(O)CC[C@H]2[C@@H]3CCC4=CC(=O)C=C[C@]4(C)[C@H]3[C@@H](O)C[C@@]21C`, for which the Potency is 0.0531 µM (active).

Regarding `Cc1cccc(N(C)C(=S)Oc2ccc3c(c2)CCC3)c1`, the Potency entry is “inactive”.

As for `CCOC(=O)c1cc(=O)c2c(OCC(COc3cccc4oc(C(=O)OCC)cc(=O)c34)OC(=O)[C@@H](N)CCCCN)cccc2o1`, the Potency result is “inactive”.

Regarding `CC(=O)O[C@H]1CC[C@@]2(C)C(=CC[C@@H]3[C@@H]2CC[C@]2(C)C(C(C)=O)=CC[C@@H]32)C1`, the Potency result is “inactive”.

Take `Cc1cnc(NS(=O)(=O)c2ccc(N)cc2)nc1`: the Potency entry is “inactive”.

As for `CC(C)(C)NCC(O)COc1ccccc1OCC1CCCO1` (stereo not drawn), the Potency result is “inactive”.

For `Nc1ccc2c(c1)CN1C(=O)c3ccccc3C1=N2`, the Potency was 8.2 µM (active).

With `CCCCCCn1c(=O)c2c(ncn2C)n(C)c1=O`, the Potency result is “inactive”.

On to `CN1Cc2cc(C(=O)N3CCC(C4CCNCC4)CC3)ccc2N[C@@H](CC(=O)O)C1=O`, for which the Potency result was “inactive”.

Turning to `N#Cc1cc(NC(=O)C(=O)O)c(Cl)c(NC(=O)C(=O)O)c1`, the Potency result is “inactive”.

As for `CCCCN(CCN(CCCC)C(=O)N1CCOCC1)C(=O)N1CCOCC1`, the Potency entry is “inactive”.

Turning to `Nc1ncnc2nc[nH]c12`, the Potency result was “inactive”.

Take `CC(=O)N(CC(O)CO)c1c(I)c(C(=O)NCCO)c(I)c(C(=O)NCC(O)CO)c1I` (stereo not drawn): the Potency result was “inactive”.

Turning to `O=C1Cc2cc(Cl)ccc2N1`, the Potency entry was “inactive”.

`C#Cc1ccc(-c2ccccc2F)cc1`: the Potency result is “inactive”.

With `O=c1[nH]c(=O)n([C@H]2O[C@H](CO)[C@@H](O)[C@@H]2O)cc1/C=C\Br`, the Potency entry is “inactive”.

Regarding `O=C(CS(=O)Cc1ccco1)NC/C=C\COc1cc(CN2CCCCC2)ccn1` (stereo not drawn), the Potency result was “inactive”.

As to `Cc1ccc2c(Cl)cc(Cl)c(O)c2n1`, the Potency result was “inactive”.

For the molecule `CC(C(O)c1ccccc1)N(C)CCOC(c1ccccc1)c1ccccc1` (stereo not drawn), the Potency was 16.3 µM (active).

Take `CC(=O)OCC(=O)[C@@]1(O)[C@H](OC(C)=O)C[C@H]2[C@@H]3CCC4=CC(=O)C=C[C@]4(C)[C@@]3(F)[C@@H](O)C[C@@]21C`: the Potency was 0.0596 µM (active).

`Cc1c(F)cc2c(=O)c(C(=O)O)cn3c2c1CCC3C` (stereo not drawn): the Potency entry was “inactive”.

For the molecule `CCN1CCCC1CN` (stereo not drawn), the Potency result is “inactive”.

Regarding `OCc1cccnc1`, the Potency result is “inactive”.

With `CN1[C@@H]2CC[C@H]1CC(NC(=O)n1c(=O)[nH]c3ccccc31)C2` (stereo partly drawn), the Potency entry was “inactive”.

The record behind these values is PubChem BioAssay (NCATS).
